# PMC7862700, “An all-to-all approach to the identification of sequence-specific readers for epigenetic DNA modifications on cytosine”
# How the values were obtained:
# Assay in all cases: DAPPL (digital affinity profiling via proximity ligation, sequencing); 10 mM Tris-HCl pH 7.5, 50 mM NaCl, 1 mM DTT, 4% glycerol, room temperature, 30 min; GST-TFs on glutathione beads, 16-mer random dsDNA library, 0.1% formaldehyde crosslink after washing; high values mean tight binding
# FLI1 = biological target: T1, FLI1 (Homo sapiens, UniProt Q01543 1-452); conditions: protein: recombinant; tags: N-terminal GST; dsDNA, one strand shown
# T1 sequence: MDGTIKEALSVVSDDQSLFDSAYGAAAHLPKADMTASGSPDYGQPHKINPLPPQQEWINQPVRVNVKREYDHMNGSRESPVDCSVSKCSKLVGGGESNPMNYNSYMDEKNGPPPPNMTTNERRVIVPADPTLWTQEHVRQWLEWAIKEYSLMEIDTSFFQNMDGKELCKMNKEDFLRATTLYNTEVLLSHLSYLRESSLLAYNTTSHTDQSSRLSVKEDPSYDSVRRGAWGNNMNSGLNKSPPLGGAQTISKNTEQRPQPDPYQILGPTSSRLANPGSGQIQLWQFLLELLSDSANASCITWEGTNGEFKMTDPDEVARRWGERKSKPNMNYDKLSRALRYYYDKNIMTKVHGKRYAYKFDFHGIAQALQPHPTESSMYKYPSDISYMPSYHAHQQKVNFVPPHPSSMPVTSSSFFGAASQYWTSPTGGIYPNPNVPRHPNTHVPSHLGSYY
# Procedure, shortened: (§1)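 Binding signal is given per hexamer as its read frequency for a factor divided by its frequency in the tag-only sample. GST-fused human transcription factors were expressed in yeast, captured on glutathione beads, barcoded with DNA and pooled with that sample, then incubated with 200 nmole of a 16-mer random double-stranded DNA library in Tris/NaCl/DTT/glycerol buffer for 30 min at room temperature. The pools were then washed, crosslinked, proximity-ligated, amplified by PCR and sequenced on an Illumina NextSeq500.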
# ELK1 = biological target: T2, ELK1 (Homo sapiens, UniProt P19419 1-428); conditions: protein: recombinant; tags: N-terminal GST; dsDNA, one strand shown
# T2 sequence: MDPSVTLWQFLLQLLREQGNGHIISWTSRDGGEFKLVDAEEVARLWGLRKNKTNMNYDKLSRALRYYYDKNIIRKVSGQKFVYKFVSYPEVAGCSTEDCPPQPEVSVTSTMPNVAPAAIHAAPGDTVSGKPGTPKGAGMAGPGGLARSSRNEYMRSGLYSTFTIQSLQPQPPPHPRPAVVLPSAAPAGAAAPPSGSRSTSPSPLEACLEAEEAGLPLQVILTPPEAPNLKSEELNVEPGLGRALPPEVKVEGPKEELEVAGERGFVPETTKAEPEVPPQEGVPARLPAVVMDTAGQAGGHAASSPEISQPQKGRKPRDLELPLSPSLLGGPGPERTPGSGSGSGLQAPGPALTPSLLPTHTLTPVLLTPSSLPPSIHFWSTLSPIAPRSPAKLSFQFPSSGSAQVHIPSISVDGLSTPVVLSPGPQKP
# Procedure, shortened: as §1
# GABPA = biological target: T3, GABPA (Homo sapiens, UniProt Q06546 1-454); conditions: protein: recombinant; tags: N-terminal GST; dsDNA, one strand shown
# T3 sequence: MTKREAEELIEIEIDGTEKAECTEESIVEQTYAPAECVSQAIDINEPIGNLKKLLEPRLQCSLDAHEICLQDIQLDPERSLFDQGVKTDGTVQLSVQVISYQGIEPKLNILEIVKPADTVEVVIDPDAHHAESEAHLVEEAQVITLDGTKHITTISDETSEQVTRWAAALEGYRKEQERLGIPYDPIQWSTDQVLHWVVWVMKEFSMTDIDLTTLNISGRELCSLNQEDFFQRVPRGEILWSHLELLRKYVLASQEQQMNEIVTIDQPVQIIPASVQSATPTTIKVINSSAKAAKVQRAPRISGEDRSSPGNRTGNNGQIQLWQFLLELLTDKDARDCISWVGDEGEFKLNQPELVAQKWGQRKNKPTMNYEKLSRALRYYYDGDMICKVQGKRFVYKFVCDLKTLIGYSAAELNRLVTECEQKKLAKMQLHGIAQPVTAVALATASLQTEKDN
# Procedure, shortened: as §1
# ERG = biological target: T4, ERG (Homo sapiens, UniProt P11308 1-479); conditions: protein: recombinant; tags: N-terminal GST; dsDNA, one strand shown
# T4 sequence: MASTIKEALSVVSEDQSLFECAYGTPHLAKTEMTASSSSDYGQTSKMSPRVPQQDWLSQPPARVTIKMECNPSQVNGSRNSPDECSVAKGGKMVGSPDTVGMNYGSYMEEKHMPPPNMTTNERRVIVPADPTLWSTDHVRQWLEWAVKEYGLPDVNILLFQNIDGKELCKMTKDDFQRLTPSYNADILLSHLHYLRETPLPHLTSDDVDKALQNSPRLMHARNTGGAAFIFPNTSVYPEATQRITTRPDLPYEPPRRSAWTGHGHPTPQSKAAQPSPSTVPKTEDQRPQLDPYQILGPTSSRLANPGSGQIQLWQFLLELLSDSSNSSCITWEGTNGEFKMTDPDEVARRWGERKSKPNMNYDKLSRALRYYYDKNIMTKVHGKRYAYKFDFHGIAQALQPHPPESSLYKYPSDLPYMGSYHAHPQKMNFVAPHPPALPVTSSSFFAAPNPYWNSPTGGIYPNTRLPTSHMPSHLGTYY
# Procedure, shortened: as §1
# ELF1 = ELF1 (Homo sapiens, UniProt P32519 1-619); conditions: protein: recombinant; tags: N-terminal GST; dsDNA, one strand shown
# ELF1, sequence (P32519 whole entry): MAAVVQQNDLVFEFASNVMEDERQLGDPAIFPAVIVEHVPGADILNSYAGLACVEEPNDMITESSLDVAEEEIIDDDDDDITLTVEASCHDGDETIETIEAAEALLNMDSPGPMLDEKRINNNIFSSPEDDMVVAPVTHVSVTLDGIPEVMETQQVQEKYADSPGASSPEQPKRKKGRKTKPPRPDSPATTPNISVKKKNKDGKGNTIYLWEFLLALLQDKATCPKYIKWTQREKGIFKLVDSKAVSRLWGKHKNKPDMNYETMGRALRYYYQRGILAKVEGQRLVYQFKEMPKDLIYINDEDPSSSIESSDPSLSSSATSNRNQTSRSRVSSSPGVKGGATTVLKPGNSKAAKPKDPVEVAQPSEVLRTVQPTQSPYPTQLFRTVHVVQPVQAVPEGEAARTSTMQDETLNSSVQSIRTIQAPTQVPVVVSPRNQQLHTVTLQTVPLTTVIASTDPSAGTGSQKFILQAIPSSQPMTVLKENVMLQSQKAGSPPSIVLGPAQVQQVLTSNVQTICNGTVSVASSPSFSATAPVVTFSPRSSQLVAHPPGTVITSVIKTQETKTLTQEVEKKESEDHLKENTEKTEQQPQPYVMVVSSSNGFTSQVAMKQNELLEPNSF
# Procedure, shortened: as §1
# EHF = biological target: T5, EHF (Homo sapiens, UniProt Q9NZC4 1-300); conditions: protein: recombinant; tags: N-terminal GST; dsDNA, one strand shown
# T5 sequence: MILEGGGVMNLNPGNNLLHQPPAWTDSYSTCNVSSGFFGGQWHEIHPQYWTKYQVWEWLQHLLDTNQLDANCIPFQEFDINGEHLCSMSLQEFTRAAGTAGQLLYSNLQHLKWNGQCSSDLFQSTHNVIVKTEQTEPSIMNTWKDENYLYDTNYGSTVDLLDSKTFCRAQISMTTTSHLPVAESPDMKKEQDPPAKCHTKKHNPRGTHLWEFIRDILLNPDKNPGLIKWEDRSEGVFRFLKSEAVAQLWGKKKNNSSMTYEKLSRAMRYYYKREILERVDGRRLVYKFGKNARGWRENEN
# Procedure, shortened: as §1
# SPI1 = SPI1 (Homo sapiens, UniProt P17947 1-270); conditions: protein: recombinant; tags: N-terminal GST; dsDNA, one strand shown
# Procedure, shortened: as §1
# SPIB = SPIB (Homo sapiens, UniProt Q01892 1-262); conditions: protein: recombinant; tags: N-terminal GST; dsDNA, one strand shown
# SPIB, sequence (Q01892 whole entry): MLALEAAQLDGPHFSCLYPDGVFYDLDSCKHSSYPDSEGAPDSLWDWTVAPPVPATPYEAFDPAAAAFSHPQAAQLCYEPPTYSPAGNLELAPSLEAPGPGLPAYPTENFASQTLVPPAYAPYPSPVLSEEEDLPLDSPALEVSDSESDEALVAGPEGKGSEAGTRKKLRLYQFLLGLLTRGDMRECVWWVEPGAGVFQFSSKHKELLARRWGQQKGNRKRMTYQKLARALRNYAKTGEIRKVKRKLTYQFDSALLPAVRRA
# Procedure, shortened: as §1
# ELK3 = biological target: T6, ELK3 (Homo sapiens, UniProt P41970 1-407); conditions: protein: recombinant; tags: N-terminal GST; dsDNA, one strand shown
# T6 sequence: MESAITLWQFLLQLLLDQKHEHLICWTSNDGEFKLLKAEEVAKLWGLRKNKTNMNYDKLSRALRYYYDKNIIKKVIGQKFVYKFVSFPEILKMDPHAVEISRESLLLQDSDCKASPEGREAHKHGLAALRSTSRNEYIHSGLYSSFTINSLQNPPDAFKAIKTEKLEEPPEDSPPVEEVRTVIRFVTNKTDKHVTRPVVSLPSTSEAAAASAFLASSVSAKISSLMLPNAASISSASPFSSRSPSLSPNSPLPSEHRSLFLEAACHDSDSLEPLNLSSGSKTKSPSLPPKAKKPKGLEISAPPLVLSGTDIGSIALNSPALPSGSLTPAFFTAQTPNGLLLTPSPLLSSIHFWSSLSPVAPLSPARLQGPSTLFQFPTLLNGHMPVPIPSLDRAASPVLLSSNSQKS
# Procedure, shortened: as §1
# FEV = biological target: T7, FEV (Homo sapiens, UniProt Q99581 1-238); conditions: protein: recombinant; tags: N-terminal GST; dsDNA, one strand shown
# T7 sequence: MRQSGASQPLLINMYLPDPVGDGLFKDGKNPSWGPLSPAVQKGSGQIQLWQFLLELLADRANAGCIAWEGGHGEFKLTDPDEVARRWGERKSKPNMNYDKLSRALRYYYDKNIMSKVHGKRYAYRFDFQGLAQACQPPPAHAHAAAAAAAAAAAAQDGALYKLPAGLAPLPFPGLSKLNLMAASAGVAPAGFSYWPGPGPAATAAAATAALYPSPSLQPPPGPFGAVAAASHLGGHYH
# Procedure, shortened: as §1
# ETV5 = ETV5 (Homo sapiens, UniProt P41161 1-510); conditions: protein: recombinant; tags: N-terminal GST; dsDNA, one strand shown
# ETV5, sequence (P41161 whole entry): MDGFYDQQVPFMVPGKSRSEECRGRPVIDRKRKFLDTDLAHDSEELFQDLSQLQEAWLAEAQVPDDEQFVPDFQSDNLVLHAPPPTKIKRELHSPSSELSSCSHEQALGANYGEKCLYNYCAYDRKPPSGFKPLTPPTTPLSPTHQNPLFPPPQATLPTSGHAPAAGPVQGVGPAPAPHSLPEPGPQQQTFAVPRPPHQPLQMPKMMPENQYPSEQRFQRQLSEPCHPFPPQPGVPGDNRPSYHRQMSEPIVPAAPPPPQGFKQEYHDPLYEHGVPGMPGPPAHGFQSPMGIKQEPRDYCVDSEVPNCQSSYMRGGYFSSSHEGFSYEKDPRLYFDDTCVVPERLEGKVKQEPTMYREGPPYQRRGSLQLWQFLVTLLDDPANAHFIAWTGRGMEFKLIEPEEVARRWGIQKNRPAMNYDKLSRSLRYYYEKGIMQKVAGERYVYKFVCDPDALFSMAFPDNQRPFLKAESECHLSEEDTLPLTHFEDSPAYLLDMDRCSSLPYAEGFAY
# Procedure, shortened: as §1
# HSF1 = HSF1 (Homo sapiens, UniProt Q00613 1-529); conditions: protein: recombinant; tags: N-terminal GST; chain copies: 3; dsDNA, one strand shown
# HSF1, sequence (Q00613 whole entry): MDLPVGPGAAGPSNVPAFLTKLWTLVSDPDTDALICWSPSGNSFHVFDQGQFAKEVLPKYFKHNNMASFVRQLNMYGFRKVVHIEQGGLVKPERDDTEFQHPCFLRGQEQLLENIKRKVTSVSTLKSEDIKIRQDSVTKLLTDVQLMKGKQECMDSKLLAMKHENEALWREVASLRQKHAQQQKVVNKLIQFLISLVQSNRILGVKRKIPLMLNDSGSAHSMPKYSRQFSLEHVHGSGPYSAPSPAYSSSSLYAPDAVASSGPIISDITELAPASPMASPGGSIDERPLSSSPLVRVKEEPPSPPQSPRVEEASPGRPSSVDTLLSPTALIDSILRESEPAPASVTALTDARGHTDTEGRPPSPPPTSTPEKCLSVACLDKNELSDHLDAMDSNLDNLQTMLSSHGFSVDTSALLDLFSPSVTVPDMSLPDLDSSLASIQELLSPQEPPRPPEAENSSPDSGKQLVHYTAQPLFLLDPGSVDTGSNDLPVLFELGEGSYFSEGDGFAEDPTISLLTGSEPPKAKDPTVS
# Procedure, shortened: as §1
# SPIC = biological target: T8, SPIC (Homo sapiens, UniProt Q8N5J4 1-248); conditions: protein: recombinant; tags: N-terminal GST; dsDNA, one strand shown
# T8 sequence: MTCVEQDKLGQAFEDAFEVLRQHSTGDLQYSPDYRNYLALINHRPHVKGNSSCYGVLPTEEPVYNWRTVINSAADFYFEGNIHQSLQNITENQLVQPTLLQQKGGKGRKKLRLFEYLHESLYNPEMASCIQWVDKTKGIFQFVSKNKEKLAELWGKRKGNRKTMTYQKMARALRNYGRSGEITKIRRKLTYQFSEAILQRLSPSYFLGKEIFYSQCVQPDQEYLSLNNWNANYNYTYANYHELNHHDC
# Procedure, shortened: as §1
# ELF4 = ELF4 (Homo sapiens, UniProt Q99607 1-663); conditions: protein: recombinant; tags: N-terminal GST; dsDNA, one strand shown
# ELF4, sequence (Q99607 whole entry): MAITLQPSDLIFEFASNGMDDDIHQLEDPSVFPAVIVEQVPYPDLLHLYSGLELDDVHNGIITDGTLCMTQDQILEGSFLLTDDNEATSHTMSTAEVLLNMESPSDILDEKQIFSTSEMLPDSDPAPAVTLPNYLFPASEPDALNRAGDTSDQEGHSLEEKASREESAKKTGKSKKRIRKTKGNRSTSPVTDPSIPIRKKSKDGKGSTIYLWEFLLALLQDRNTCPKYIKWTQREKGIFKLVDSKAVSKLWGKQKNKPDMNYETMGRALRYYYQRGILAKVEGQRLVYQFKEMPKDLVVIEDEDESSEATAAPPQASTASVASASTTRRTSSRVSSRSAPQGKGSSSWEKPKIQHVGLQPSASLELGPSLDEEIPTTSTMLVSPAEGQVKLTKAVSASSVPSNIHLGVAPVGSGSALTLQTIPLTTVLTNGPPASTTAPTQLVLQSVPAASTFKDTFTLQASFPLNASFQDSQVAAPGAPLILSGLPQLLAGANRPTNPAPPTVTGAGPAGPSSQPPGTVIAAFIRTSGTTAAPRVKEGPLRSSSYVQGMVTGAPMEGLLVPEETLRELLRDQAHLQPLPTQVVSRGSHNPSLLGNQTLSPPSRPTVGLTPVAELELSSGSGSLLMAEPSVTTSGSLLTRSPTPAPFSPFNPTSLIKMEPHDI
# Procedure, shortened: as §1
# ELK4 = biological target: T9, ELK4 (Homo sapiens, UniProt P28324-2 1-405); conditions: protein: recombinant; tags: N-terminal GST; dsDNA, one strand shown
# T9 sequence: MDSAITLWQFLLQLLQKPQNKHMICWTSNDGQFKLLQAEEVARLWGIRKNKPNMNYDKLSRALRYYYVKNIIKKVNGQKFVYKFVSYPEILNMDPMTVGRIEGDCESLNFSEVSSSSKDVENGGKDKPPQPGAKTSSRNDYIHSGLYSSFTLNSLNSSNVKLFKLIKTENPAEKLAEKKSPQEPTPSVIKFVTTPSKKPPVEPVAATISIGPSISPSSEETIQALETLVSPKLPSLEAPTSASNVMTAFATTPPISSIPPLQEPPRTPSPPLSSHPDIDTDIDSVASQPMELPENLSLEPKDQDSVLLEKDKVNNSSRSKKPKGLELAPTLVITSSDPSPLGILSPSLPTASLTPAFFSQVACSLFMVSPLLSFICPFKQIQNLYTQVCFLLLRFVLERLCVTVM
# Procedure, shortened: as §1
# ETV2 = biological target: T10, ETV2 (Homo sapiens, UniProt O00321 1-342); conditions: protein: recombinant; tags: N-terminal GST; dsDNA, one strand shown
# T10 sequence: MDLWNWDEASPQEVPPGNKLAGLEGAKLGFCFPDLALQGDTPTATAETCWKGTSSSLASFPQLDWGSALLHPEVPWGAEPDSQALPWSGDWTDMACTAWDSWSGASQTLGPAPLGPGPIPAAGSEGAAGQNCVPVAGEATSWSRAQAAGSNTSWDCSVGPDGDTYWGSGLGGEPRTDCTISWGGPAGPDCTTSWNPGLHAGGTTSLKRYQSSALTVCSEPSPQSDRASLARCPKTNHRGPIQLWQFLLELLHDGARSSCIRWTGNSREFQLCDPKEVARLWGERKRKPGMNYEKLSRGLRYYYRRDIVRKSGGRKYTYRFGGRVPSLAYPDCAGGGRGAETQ
# Procedure, shortened: as §1
# ELF3 = biological target: T11, ELF3 (Homo sapiens, UniProt P78545 1-371); conditions: protein: recombinant; tags: N-terminal GST; dsDNA, one strand shown
# T11 sequence: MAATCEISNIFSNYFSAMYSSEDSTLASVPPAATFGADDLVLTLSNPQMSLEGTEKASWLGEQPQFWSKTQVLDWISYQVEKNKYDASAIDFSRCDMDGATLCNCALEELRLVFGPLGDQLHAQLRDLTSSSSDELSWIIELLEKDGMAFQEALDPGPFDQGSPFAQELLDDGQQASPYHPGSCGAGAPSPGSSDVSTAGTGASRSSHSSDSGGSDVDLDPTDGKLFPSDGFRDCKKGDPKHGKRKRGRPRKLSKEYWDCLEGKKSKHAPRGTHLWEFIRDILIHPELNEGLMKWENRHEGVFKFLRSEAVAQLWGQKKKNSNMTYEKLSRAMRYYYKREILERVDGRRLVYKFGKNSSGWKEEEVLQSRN
# Procedure, shortened: as §1
# CRX = CRX (Homo sapiens, UniProt O43186 1-299); conditions: protein: recombinant; tags: N-terminal GST; dsDNA, one strand shown
# CRX, sequence (O43186 whole entry): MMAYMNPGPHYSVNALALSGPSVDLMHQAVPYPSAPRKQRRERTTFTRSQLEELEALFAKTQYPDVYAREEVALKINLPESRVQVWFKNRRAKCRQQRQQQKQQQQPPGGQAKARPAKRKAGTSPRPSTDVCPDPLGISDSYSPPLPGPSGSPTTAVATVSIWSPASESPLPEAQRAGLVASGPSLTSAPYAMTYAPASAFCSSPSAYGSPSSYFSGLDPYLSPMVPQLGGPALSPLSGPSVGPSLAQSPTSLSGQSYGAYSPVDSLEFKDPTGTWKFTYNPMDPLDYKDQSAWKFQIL
# Procedure, shortened: as §1
# ETV1 = ETV1 (Homo sapiens, UniProt P50549 1-477); conditions: protein: recombinant; tags: N-terminal GST; dsDNA, one strand shown
# ETV1, sequence (P50549 whole entry): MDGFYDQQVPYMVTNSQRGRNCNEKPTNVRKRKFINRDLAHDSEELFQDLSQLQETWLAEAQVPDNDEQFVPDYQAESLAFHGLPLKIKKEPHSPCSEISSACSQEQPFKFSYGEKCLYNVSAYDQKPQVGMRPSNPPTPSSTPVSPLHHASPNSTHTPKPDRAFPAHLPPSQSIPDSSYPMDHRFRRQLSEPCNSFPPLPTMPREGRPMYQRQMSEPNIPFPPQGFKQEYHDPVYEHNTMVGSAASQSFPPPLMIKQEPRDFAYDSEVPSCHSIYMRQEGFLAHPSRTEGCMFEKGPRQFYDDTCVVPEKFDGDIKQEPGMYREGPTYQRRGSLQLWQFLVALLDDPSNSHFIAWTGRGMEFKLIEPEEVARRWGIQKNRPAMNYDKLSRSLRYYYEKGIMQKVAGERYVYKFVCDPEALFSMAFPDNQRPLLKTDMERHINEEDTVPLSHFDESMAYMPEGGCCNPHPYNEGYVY
# Procedure, shortened: as §1
sequence,measurement,setting,value
CTACCG,binding signal,FLI1,"1.44 fold enrichment (6-mer frequency, TF over GST control)"
same,binding signal,ELK1,"1.71 fold enrichment (6-mer frequency, TF over GST control)"
same,binding signal,GABPA,"1.58 fold enrichment (6-mer frequency, TF over GST control)"
same,binding signal,ERG,"1.5 fold enrichment (6-mer frequency, TF over GST control)"
same,binding signal,ELF1,"1.64 fold enrichment (6-mer frequency, TF over GST control)"
same,binding signal,EHF,"1.55 fold enrichment (6-mer frequency, TF over GST control)"
same,binding signal,SPI1,"1.52 fold enrichment (6-mer frequency, TF over GST control)"
same,binding signal,SPIB,"1.73 fold enrichment (6-mer frequency, TF over GST control)"
same,binding signal,ELK3,"1.57 fold enrichment (6-mer frequency, TF over GST control)"
same,binding signal,FEV,"1.7 fold enrichment (6-mer frequency, TF over GST control)"
same,binding signal,ETV5,"1.64 fold enrichment (6-mer frequency, TF over GST control)"
same,binding signal,HSF1,"1.16 fold enrichment (6-mer frequency, TF over GST control)"
same,binding signal,SPIC,"1.62 fold enrichment (6-mer frequency, TF over GST control)"
same,binding signal,ELF4,"1.59 fold enrichment (6-mer frequency, TF over GST control)"
same,binding signal,ELK4,"1.38 fold enrichment (6-mer frequency, TF over GST control)"
same,binding signal,ETV2,"1.47 fold enrichment (6-mer frequency, TF over GST control)"
same,binding signal,ELF3,"1.67 fold enrichment (6-mer frequency, TF over GST control)"
same,binding signal,CRX,"1.02 fold enrichment (6-mer frequency, TF over GST control)"
same,binding signal,ETV1,"1.62 fold enrichment (6-mer frequency, TF over GST control)"
